These compounds were tested on Lefty1 (assay: Lefty1 binders on small-molecule microarrays, primary screen, biochemical, small-molecule microarray, 635/667 nm fluorescence (AID 1139)). Details: small-molecule microarray binding, fluorescence 635/667; higher = more signal.
Compound `COC(=O)[C@@]1(Cc2ccc(OC)cc2)[C@H]2c3cc(C(=O)N4CCCC4)n(Cc4nc5ccccc5[nH]4)c3C[C@H]2CN1C(=O)c1ccccc1` has a composite z-score of -0.47. `COc1ccc(NC(=O)O[C@H]2[C@H](OC(=O)c3cc4ccccc4[nH]3)[C@@H](OC(=O)c3cc4ccccc4[nH]3)[C@@H](OC)O[C@@H]2CO)cc1` was tested, and the composite z-score was 0.194. Compound `C=C(CCCC)C(=O)CC[C@@H](OC(C)=O)c1ccc(CO)o1` has a composite z-score of 1.64. `O=C1[C@H]2C=C(I)[C@H](C[C@@H]2OCCCCO)[C@@]12CO2` gave a composite z-score of 0.115. In the case of `COCCCNC(=O)[C@@]1(Cc2ccccc2)N=C(c2ccc(OCCCO)cc2)O[C@H]1c1ccccc1CN=[N+]=[N-]`, the composite z-score is reported as 0.872. In the case of `CN(C)CCCCCCNC(=O)[C@@H]1C[C@@H]2C(=O)N3CCC[C@H]3C(=O)N2[C@@H]1c1ccc(O)cc1`, the composite z-score is reported as 1.72. Work on `COc1ccc([C@H]2C[C@H]3C(Br)=C[C@@]2(CO)C(=O)[C@]32CO2)cc1` yielded a composite z-score of -0.271. For `C=CCNC(=O)[C@@H]1[C@H]2C(=O)O[C@H](c3ccccc3)[C@H](c3ccccc3)N2[C@H](c2ccc(OCCO)cc2)[C@@]12C(=O)N(C(=O)OCCOC)c1ccc(C#CCNC(N)=O)cc12`, the composite z-score was 0.947. With `CS(=O)(=O)CCOC(=O)C1=CC(CCCO)=CC(c2ccc(CN3CCCC3)cc2)N(Cc2cccc(OC(F)(F)F)c2)C=C1C(=O)OCCS(C)(=O)=O` (stereo unspecified) the composite z-score was 0.889. `COCCOC(=O)N1C(=O)[C@@]2(c3cc(C#CC4(O)CCCCCC4)ccc31)[C@H](C(=O)Nc1nc3ccccc3s1)[C@H]1C(=O)O[C@H](c3ccccc3)[C@H](c3ccccc3)N1[C@@H]2c1ccc(OCCO)cc1` gave a composite z-score of 1.22. Work on `[N-]=[N+]=Nc1ccccc1C[C@]1(C(=O)NCC(O)CO)N=C(c2ccc(OCCCO)cc2)O[C@H]1c1ccccc1` (stereo partly specified) yielded a composite z-score of -0.492. For `[N-]=[N+]=NCc1ccccc1C[C@@]1(C(=O)NCC(O)CO)N=C(c2ccc(OCCCO)cc2)O[C@@H]1c1ccccc1` (stereo partly specified), the composite z-score was -1.7. Work on `C=CCN1C(=O)[C@]2(O[C@H](CCO)[C@@H]([Si](C)(C)c3ccc(OC)cc3)[C@@H]2C)c2cc(N(C=O)c3ccccc3)ccc21` yielded a composite z-score of 0.148. `Cc1ccc(S(=O)(=O)N2C[C@@H](C(=O)O)[C@H](Sc3ccccc3)C[C@H]2c2ccccc2)cc1` gave a composite z-score of 0.697. Work on `COC(=O)[C@]1(Cc2ccccc2)N=C(c2ccc(OCCCO)cc2)O[C@@H]1c1ccccc1N=[N+]=[N-]` yielded a composite z-score of 0.83. Work on `C=CC[C@]1(C(N)=O)N=C(c2ccc(OCCCO)cc2)O[C@H]1c1ccccc1` yielded a composite z-score of -0.664. With `[N-]=[N+]=Nc1ccccc1[C@H]1OC(c2ccc(OCCCO)cc2)=N[C@@]1(Cc1ccccc1)C(=O)N1CCOCC1` the composite z-score was 0.511. `O=C1NC(=O)C2C1C=CC(C(O)c1ccc(-c3ccccc3)s1)N2Nc1ccc(Cl)cc1Cl` (stereo unspecified) showed a composite z-score of 0.127. In the case of `NCCCCCNC(=O)[C@H]1C[C@H]2C(=O)N3CCC[C@H]3C(=O)N2[C@H]1c1ccc(O)cc1`, the composite z-score is reported as 1.1. For `CC(=O)n1cc(C(O)C2C=CC3C(=O)NC(=O)C3N2Nc2ccccn2)c2ccccc21` (stereo unspecified), the composite z-score was -0.0259. `CO[C@H]1O[C@H](CO)[C@@H](OC(=O)Nc2cccc(F)c2)[C@H](OC(=O)Nc2ccccc2)[C@H]1OC(=O)Nc1ccccc1` was tested, and the composite z-score was 1.3. With `CO[C@H]1O[C@H](CO)[C@@H](OC(=O)Nc2ccccc2-c2ccccc2)[C@H](OC(=O)Nc2ccccc2-c2ccccc2)[C@@H]1OC(=O)Nc1ccccc1-c1ccccc1` the composite z-score was 0.55. Work on `O=C(NCc1ccccc1)[C@@H]1c2ccccc2C(=O)N(C2Cc3ccccc3C2)[C@H]1c1ccc(CO)cc1` yielded a composite z-score of 0.459. `O=C1C2C=CC(C(O)c3ccc(-c4ccccc4)s3)N(Nc3ccccc3)C2C(=O)N1c1ccccc1` (stereo unspecified) gave a composite z-score of -0.28. Work on `Cc1c(NC(=O)/C(C#N)=C/c2cccc([N+](=O)[O-])c2)c(=O)n(-c2ccccc2)n1C` yielded a composite z-score of 0.931. `O=C1C2C=CC(C(O)c3c(F)cccc3Cl)N(Nc3ccccc3F)C2C(=O)N1c1ccccc1` (stereo unspecified) gave a composite z-score of -0.199. For `NCCCCCCNC(=O)[C@H]1C[C@H]2C(=O)N[C@@H](Cc3ccccc3)C(=O)N2[C@H]1c1cccc(OCCO)c1`, the composite z-score was 0.0358. `CN(C)CCCC[C@@H]1NC(=O)[C@H]2C[C@@H](C(=O)NCCCCCN)[C@@H](c3cccc(OCCO)c3)N2C1=O` showed a composite z-score of 1.66. In the case of `O=C(NCCN1CCOCC1)[C@@H]1c2ccccc2C(=O)N(Cc2cc(C(F)(F)F)cc(C(F)(F)F)c2)[C@H]1c1ccc(CO)cc1`, the composite z-score is reported as -0.75. For `COc1ccc([Si](C)(C)[C@@H]2[C@@H](CC(=O)N3Cc4ccccc4C[C@H]3CO)O[C@]3(C(=O)N(Cc4cccc(N5CCC5=O)c4)c4ccccc43)[C@H]2C)cc1`, the composite z-score was 1.02. Compound `CN1C(=O)C2C=CC(C(O)c3c(F)cccc3Cl)N(NC(=O)OC(C)(C)C)C2C1=O` (stereo unspecified) has a composite z-score of -0.242. `O=C1OCCC/C=C\[C@H]2OC34C=CCN(c5ccc6ccccc6c5)C(=O)[C@H]3N(CCCCCO)C(=O)[C@@H]4C12` (stereo partly specified) was tested, and the composite z-score was -0.343. Work on `COc1ccc([Si](C)(C)[C@H]2[C@H](CC(=O)N3CCC[C@H]3CO)O[C@@]3(C(=O)N(Cc4cccc(N5CCOC5=O)c4)c4ccccc43)[C@@H]2C)cc1` yielded a composite z-score of 1.47. Work on `COCC(=C=CC[C@H](O)c1cccc(OCCO)c1)CCO` yielded a composite z-score of 1.48. Compound `C=CCC(OC(C)=O)[C@@H]1[C@@H](N(Cc2ccc(-c3cccc(C(F)(F)F)c3)o2)C(=O)c2cccc3ccccc23)c2cc(OCCCO)ccc2N1C(=O)Cc1ccc2ccccc2c1` (stereo partly specified) has a composite z-score of -0.0051. Compound `COCCOC(=O)N1C(=O)[C@@]2(c3ccccc31)[C@H](C(=O)N1CCCCCCC1)[C@H]1C(=O)O[C@H](c3ccccc3)[C@H](c3ccccc3)N1[C@@H]2c1ccc(OCCO)cc1` has a composite z-score of 1.91.

Reference: PubChem BioAssay
